# Assay results: PubChem BioAssay (NCI)
# The panel holds about 83,000 compounds, 20% with a hit somewhere; the sample as a whole holds those more often.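 Plates (96-well) were seeded with cells, treated with compound at one concentration, and incubated for 48 hours before percent growth was determined.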 Unmarked numbers belong to inactive results. The source made the active and inactive calls. Rule for the calls: active = growth percent below 10; inactive = the rest.
# Tests used:
# Test in all cases: NCI-60 one-dose screen, 48 h (100 = growth as untreated, 0 = no growth, -100 = all killed)
# Conditions in all cases: 10 µM unless noted
# NCI-H23 lung = test system: NCI-H23 lung
# NCI-H226 lung = test system: NCI-H226 lung
# NCI-H322M lung = test system: NCI-H322M lung
# HOP-62 NSCLC = test system: HOP-62 NSCLC
# NCI-H460 lung = test system: NCI-H460 lung
# HOP-92 NSCLC = test system: HOP-92 NSCLC
# NCI-H522 lung = test system: NCI-H522 lung
# A549/ATCC NSCLC = test system: A549/ATCC NSCLC
# 786-0 renal = test system: 786-0 renal
# DU-145 prostate = test system: DU-145 prostate
# K-562 leukemia = test system: K-562 leukemia
# MALME-3M melanoma = test system: MALME-3M melanoma
# MDA-MB-231 breast = test system: MDA-MB-231 breast
# RXF 393 renal = test system: RXF 393 renal
# SF-268 CNS = test system: SF-268 CNS
# SF-295 CNS = test system: SF-295 CNS
# SF-539 CNS = test system: SF-539 CNS
# UACC-257 melanoma = test system: UACC-257 melanoma
# M14 melanoma = test system: M14 melanoma
SMILES,growth (NCI-H23 lung),growth (NCI-H226 lung),growth (NCI-H322M lung),growth (HOP-62 NSCLC),growth (NCI-H460 lung),growth (HOP-92 NSCLC),growth (NCI-H522 lung),growth (A549/ATCC NSCLC),growth (786-0 renal),growth (DU-145 prostate),growth (K-562 leukemia),growth (MALME-3M melanoma),growth (MDA-MB-231 breast),growth (RXF 393 renal),growth (SF-268 CNS),growth (SF-295 CNS),growth (SF-539 CNS),growth (UACC-257 melanoma),growth (M14 melanoma)
COc1ccc(/C=C2\C=C(c3ccccc3)N(CCc3ccccc3)C2=O)cc1OC,68.4%,29.7%,8.42% (active),-30% (active),20.5%,-4.05% (active),42.5%,32.9%,8.93% (active),69%,47.6%,39.3%,29.6%,-3.29% (active),55.2%,26.8%,42.1%,69.3%,51.5%
CCOC(=O)C1C(=O)C=C(c2cnccn2)CC1c1ccc(OC)c(OC)c1 (centres undefined),95.6%,96.1%,103%,88.3%,114%,58.2%,73.3%,86.6%,83.7%,105%,81.3%,100%,110%,114%,102%,95.1%,95.7%,81.8%,85.5%
CCCN1CCN(c2ccc3nc(-c4ccc5nc(-c6cc(OC)c(OC)c(OC)c6)[nH]c5c4)[nH]c3c2)CC1,80.1%,81.7%,94%,84.3%,93.2%,70.5%,41.1%,106%,77.3%,109%,59.5%,7.58% (active),98.4%,15.6%,75.6%,65.9%,59.6%,71.7%,63.9%
CCOC(=O)c1ccc(NC(=O)CCCN(CC)CC)cc1,95.4%,103%,92.4%,101%,107%,78%,63.6%,90.5%,87.2%,105%,97.7%,98.5%,114%,130%,104%,103%,103%,108%,91.3%
O=c1ccn(C2OC(F)(CO)C(O)C2F)c(=O)[nH]1 (centres undefined),100%,102%,113%,82.7%,107%,98.1%,75%,104%,96%,110%,112%,110%,114%,141%,100%,98.3%,100%,95.1%,95.3%
NC(N)=N/N=C(/c1ccccc1)c1ccccc1F,34.4%,14.4%,62%,17.5%,13.2%,57.8%,4.97% (active),28.4%,-26.2% (active),15%,4% (active),35.7%,22.1%,43%,51.8%,11.8%,2.84% (active),68.1%,-45.4% (active)
CCCCCCCSc1ccc(C(=O)O)cc1,102%,97.2%,99.7%,106%,104%,83.5%,100%,98.9%,100%,119%,105%,111%,112%,94.4%,109%,94.3%,99.7%,95.8%,113%
Clc1ccc2c(NCCCN3CCN(c4nc(N5CCOCC5)nc5ccccc45)CC3)ccnc2c1,73.8%,75.7%,30%,42.6%,4.92% (active),12.2%,13%,24%,-36% (active),27.1%,-46.2% (active),-82% (active),-34.5% (active),-76.6% (active),46.7%,-46.7% (active),-82.7% (active),-68.3% (active),-80.3% (active)
CNC(=O)NCC1OC(n2cnc3c(NC(=O)Nc4ccccc4)ncnc32)C2OC(C)(C)OC12 (centres undefined),87.3%,109%,101%,99.3%,101%,14.4%,103%,103%,105%,93.7%,90.4%,75.7%,107%,96.6%,91.3%,119%,83.9%,107%,88.8%
N[C@H]1CCC[C@@H]1NCCCCN1C(=O)c2cccc3cccc(c23)C1=O,71%,83.8%,54.9%,76.2%,39.4%,51.4%,57.1%,53.3%,54.8%,43.4%,65.9%,104%,52.4%,63.9%,48.1%,71.9%,29.7%,104%,53.1%
CCc1nc2ccccc2[nH]1,104%,99.7%,110%,105%,102%,99.7%,103%,107%,112%,125%,102%,122%,103%,113%,103%,119%,104%,102%,99.8%
C=C(CNCCc1ccc(O)cc1)[C@@H]1CC[C@]2(COC3CCCCO3)CC[C@]3(C)[C@H](CC[C@@H]4[C@@]5(C)CCC(N)C(C)(C)[C@@H]5CC[C@]43C)[C@@H]12 (some centres undefined),-89.1% (active),-59.1% (active),-95.1% (active),-91.4% (active),-84.2% (active),-73.9% (active),-84.3% (active),-86.2% (active),-79.4% (active),-88.9% (active),-73% (active),-83.9% (active),-92.2% (active),-83.9% (active),-71.6% (active),-88% (active),-94.9% (active),-80.7% (active),-88.6% (active)
COc1ccc(/C=C(\C#N)n2nnc3cc(F)c(F)cc32)c(OC)c1OC,71.8%,83%,76%,82.9%,71.4%,83.5%,51.4%,84.2%,93.9%,24.5%,23%,93.4%,61.7%,41.1%,83.5%,105%,92.1%,64.4%,72.7%
Cl.Fc1c[c-]c(-c2ccccn2)c(F)c1.[Pt].c1ccc([PH+](c2ccccc2)c2ccccc2[PH+](c2ccccc2)c2ccccc2)cc1,-84.6% (active),-70% (active),-99.4% (active),-62.2% (active),-73.2% (active),-68% (active),-63% (active),-68.9% (active),-73.9% (active),-98.9% (active),0.976% (active),-83.8% (active),-93.3% (active),-86.8% (active),-72.3% (active),-90.8% (active),-93.6% (active),-71.8% (active),-72.5% (active)
CN1CCN(c2ccc(Nc3ncc(Cl)c(NC[C@@H]4CCCO4)n3)cc2)CC1,15.8%,8.99% (active),35.9%,7.27% (active),13.2%,3.21% (active),25.6%,22.8%,26%,23%,27.2%,27.4%,17.8%,-31.7% (active),24.6%,31.3%,-6.55% (active),44.7%,21.7%
CCO/C=N/C1=C(C#N)C(c2ccc(OC)cc2)c2c(c3ccccc3n(C)c2=O)O1 (centres undefined),101%,95.2%,101%,91.5%,105%,101%,90.2%,97.8%,105%,106%,102%,96.5%,101%,104%,99.2%,101%,98.6%,102%,103%
